Measured values taken from PubChem BioAssay AID686978 (National Center for Advancing Translational Sciences (NCATS), 2013).
In all, about 420,000 compounds went through this assay and about 64,000 (15%) were called active. Another 27% or so got no clear call; they are omitted. Not all results are given here. Values without a mark were called inactive. Calls come from the whole dose curve; as a rule, active = well fitted inhibition curve with a large enough effect; inconclusive = small, poorly fitted or top-dose-only effect; inactive = flat fitted curve, though single readings scatter.

assay: qHTS for Inhibitors of human tyrosyl-DNA phosphodiesterase 1 (TDP1): qHTS in cells in absence of CPT; details: DT40 Tdp1-/- hTDP1 cells, no CPT, ATP luminescence, 48 h; activity change, negative = growth inhibition: at 46.2 µM (top of the series); note: nearly all actives have a fitted effect of over 55% in size
How it was run: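 Chicken DT40 Tdp1-/- cells complemented with human TDP1, screened without camptothecin (DMSO vehicle only), 400 cells/well. Compounds pin-transferred, cells incubated at 37 °C for at least 48 hr. Growth read as ATP-dependent luminescence (CellTiter-Glo, 30 min at RT).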
% is set by controls: 0 for no effect and ±100 for the full control effect; potency is the fitted concentration of half-maximal effect.

SMILES	Potency	activity change, negative = growth inhibition [%]
CCc1ccccc1N(C)C(=O)C1CCCN(c2ncnc3onc(-c4ccc(F)cc4)c23)C1 (stereo not given)	11.6 µM (active)	–
CCc1nc2cccnc2n1-c1ccc(C(=O)O)cc1	–	7.89
Cc1ccccc1N1CC(C(=O)Nc2nnc(SCCC3OCCO3)s2)CC1=O (stereo not given)	–	-21.1
CCCC(NC(=O)c1ccco1)c1nc2ccccc2[nH]1 (stereo not given)	–	-28.5
COc1ccc(OC)c(-n2c(=S)[nH]c3cc(C(=O)N4CCCCC4)ccc3c2=O)c1	–	-27.4
CCOC(=O)c1nn(-c2ccccc2F)c2nc(Nc3ccccc3)cc(=O)n12	–	-26.7
CN(C)c1ccc(CN2CCOc3ccc(CN4CCC(O)(c5cccnc5)CC4)cc3C2)cc1	16.4 µM (active)	–
CCC(C)n1[nH]c(=O)cc1N (stereo not given)	–	-7.43
Cc1cccc(C(=O)OCC(=O)Nc2sccc2C(N)=O)c1C	–	-9.13
Cc1cc(C)cc(OCC(=O)Nc2ccc(S(=O)(=O)Nc3ccccn3)cc2)c1	–	-19.5
CCNC(=O)C1(C)CCCN(C(=O)c2c(C)noc2C)C1 (stereo not given)	–	-13.2
CCOC(=O)N1CCN(Cc2nc3cc(NC(=O)CC)ccc3n2CC)CC1	29.1 µM (active)	–
CCC(=O)NC(Nc1cc(C)ccn1)(C(F)(F)F)C(F)(F)F	–	-7.28
CC(=O)N1CCCc2ccc(NS(=O)(=O)c3ccc(F)cc3F)cc21	–	-14.1
COCCNC(=S)N(Cc1cccnc1)Cc1ccc(OC)c(OC)c1	–	-17
CCCCNC(=O)c1ccc(-n2c(=S)[nH]c3ccccc3c2=O)cc1	–	-6.01
COc1ccc(/C=C2\CCc3ccccc3C2=O)c(OC)c1OC	20.6 µM (active)	–
Nc1nnnn1/N=C/c1cccc(Br)c1	–	-16.5
COC(=O)Nc1ncc(CN2C(=O)c3ccccc3C2=O)s1	–	-5.56
Cc1ccc(-c2ccc(=O)n(CC(=O)NCCCN3CCCCC3)n2)cc1	–	-4.15
COc1ccc(C(C)(NC(C)=O)c2nc(-c3ccc(S(C)(=O)=O)cc3)cs2)cc1 (stereo not given)	–	-20.1
Cc1cc(C)n2nc(C(=O)Nc3cccc(S(=O)(=O)N4CCOCC4)c3)nc2n1	–	-4.7
CCC(=O)N1c2ccccc2NC2=C(C(=O)CCC2)C1c1ccco1 (stereo not given)	–	-2.89
CN(C)CCCNC(=O)c1cc(C(=O)Cc2ccc(Cl)cc2)c[nH]1	–	-22.6
Cc1ccc(S(=O)(=O)N[C@H]2CCC[C@@H]2O)cc1	–	3.58

SMILES	Potency	activity change, negative = growth inhibition [%]
CC(=O)c1ccc(NC(=O)c2ccc3c(Cl)c4c(nc3c2)CCCC4)cc1	18.4 µM (active)	–
C/C(Cc1ccccc1)=N\NC(=O)CNC(=O)c1cccc(Br)c1	–	-2.1
COc1ccc(C(=O)NNc2cc(C)nc(NNC(=O)c3ccc(OC)cc3)n2)cc1	–	-3.67
Cc1noc(C)c1S(=O)(=O)N(C)C[C@H]1OCCCC[C@@H](C)Oc2ccc(NC(=O)CCCN(C)C)cc2C(=O)N([C@H](C)CO)C[C@@H]1C	–	-16.3
CCOc1ccccc1C(=O)NCCCn1ccnc1	–	-10.6
O=C(NCCN1CCOCC1)c1cccc(S(=O)(=O)Nc2ccc(F)cc2)c1	–	-15.8
COc1ccc(-c2csc3nc(-c4ccccc4F)oc(=O)c23)cc1OC	16.4 µM (active)	–
CC(C)Oc1ccc(C2NC(=O)NC2=O)cc1 (stereo not given)	–	1.33
CC(=O)c1ccccc1OCc1ccc(C(=O)c2ccccc2)cc1	16.4 µM (active)	–
COc1cc(C2C3C(=O)N(c4ccccc4)C(=O)C3ON2c2ccccc2)ccc1O (stereo not given)	–	-5.92
CCc1ccc(C(=O)NC(=S)Nc2ccccc2N2CCOCC2)cc1	–	-13.2
O=C(CCc1ccccc1)Nc1cccc(-c2nnc(-c3ccco3)o2)c1	16.4 µM (active)	–
CC(CC(=O)N1CCN(c2ccccc2)CC1)S(=O)(=O)c1ccc2c(c1)NC(=O)CS2 (stereo not given)	20.6 µM (active)	–
CC(C)c1ccc(OCC(O)CN2CCN(c3ccccn3)CC2)cc1 (stereo not given)	10.3 µM (active)	–
CC(=O)Nc1ccn(Cc2c(F)cccc2Cl)n1	–	-21.4
Cc1ccc(S(=O)(=O)N(C)C)cc1NC(=O)c1ccccc1Br	–	-10.6
Cc1ccc(CNC(=O)CSc2c(C)cnc3c2c(=O)n(C)c(=O)n3C)cc1	–	-15.4
Cn1c(=O)n(C)c2cc(C(=O)Nc3ccc(Br)cc3)ccc21	–	-23
Cc1ccc(N2CC(NC(=O)Cc3cccs3)CC2=O)cc1 (stereo not given)	–	-1.33
COc1ccccc1CNC(=O)CCCn1c(=O)c2ccccc2n(CC(=O)Nc2ccc(C)cc2Cl)c1=O	–	-24.6
O=C(CN1CCCSc2ccccc21)N1CCN(S(=O)(=O)c2ccccc2)CC1	–	-21.5
CC[C@@H]1CC2=C(C(=O)OC(C)(C)O2)[C@@H](CC)O1	–	-9.09
CC(C)(C)c1ccc(C(=O)NCC(c2ccco2)S(=O)(=O)c2ccc(F)cc2)cc1 (stereo not given)	20.6 µM (active)	–
COc1ccc(CN2CCCCC2C)cc1OC (stereo not given)	–	13.3
COCCCn1cc(CN2CC(N(C)C)CS2(=O)=O)nn1 (stereo not given)	–	-7.87
